The source made the active and inactive calls.

A short description of assay [1]: compound effects on lung adenocarcinoma cell viability – A549, calcein-AM fluorescence, 48 h, basal, profiling panel (AID 1162). The following applies: higher = more signal.
The nature of assay [2]: compound effects on differentiated 3T3-L1 adipocyte viability – cell-based, 3T3-L1 adipocytes, calcein-AM fluorescence, 48 h, basal, profiling panel (AID 1163). The following applies: 3T3-L1 adipocytes viability, higher = more signal.
The nature of assay [3]: compound effects on hepatocellular carcinoma cell viability – HepG2, calcein-AM fluorescence, 48 h, basal, profiling panel (AID 1164). The following applies: higher = more signal.
Assay [4] in a line: compound effects on multiple myeloma cell viability – MM1S, calcein-AM fluorescence, 48 h, basal, profiling panel (AID 1165).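 Also: viability of MM1S multiple myeloma cells under basal unstimulated conditions.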 The following applies: higher = more signal.
The nature of assay [5]: calcein-AM signal in unstimulated myeloma cells – cell-based, calcein-AM fluorescence, 48 h, PK04 Diversity Set, profiling panel (AID 1166).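 Also: cells grown under basal conditions without added stimulus.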 Particulars: RPMI8226 myeloma viability, higher = more signal.
Assay [6] can be described thus: JC-1 mitochondrial signal, unstimulated HepG2 cells – cell-based, JC-1 fluorescence, 24 h, 100 nL compound, profiling panel (AID 1167). Particulars: HepG2 mitochondrial potential, higher = more signal.
Assay [7] is described as follows: JC-1 mitochondrial signal, unstimulated adipocytes – cell-based, JC-1 fluorescence, 3T3-L1 adipocytes, 24 h, 100 nL compound, profiling panel (AID 1168). Particulars: JC-1 mitochondrial fluorescence, higher = more signal, called active from +8 up or from −8 down.
Assay [8] in a line: JC-1 mitochondrial signal, unstimulated myeloma cells – cell-based, JC-1 fluorescence, RPMI8226, 24 h, 100 nL compound, profiling panel (AID 1169). Particulars: JC-1 mitochondrial potential fluorescence, higher = more signal.
A short description of assay [9]: JC-1 mitochondrial signal, unstimulated MM1S myeloma – cell-based, JC-1 fluorescence, 24 h, 100 nL compound, profiling panel (AID 1170). Particulars: MM1S mitochondrial potential, higher = more signal.
A short description of assay [10]: resazurin metabolic signal in A549 cells – cell-based, resazurin fluorescence, 24 h, PK04 Diversity Set, profiling panel (AID 1171). The following applies: A549 viability, higher = more signal, called active from +8 up or from −8 down.
Also: test concentration not given here.

Take `C=CCC(OC(C)=O)[C@@H]1[C@@H](N(Cc2cc3ccccc3o2)C(=O)c2ccc(-c3ccccc3)cc2)c2cc(OCCCO)ccc2N1C(=O)Cc1ccc2ccccc2c1` (stereo not given in full): the z-score is 0.809 in assay [1]; 0.778 in assay [2]; 1.48 in assay [3]; 0.372 in assay [4]; -0.0122 in assay [5]; 1.64 in assay [6]. In addition, the z-score in [7] was -0.211 (inactive); in assay [8], -0.0273; in [9], 0.293; in [10] it was 0.483 (inactive).

With `O=C(N1CCCCC1)[C@]1(CCS(=O)(=O)c2ccccc2)N=C(c2ccc(OCCCO)cc2)O[C@@H]1c1ccccc1`, the z-score in assay [1] was -1.64; in assay [2], 1.68; in assay [3], -0.663; in assay [4], -1.5; in assay [5] it was -3.65; in [6] it was -0.0371. Besides, the z-score is -0.136 (inactive) in [7], -1.1 in [8], -0.751 in assay [9] and -1.32 (inactive) in assay [10].

On to `[N-]=[N+]=NCc1ccccc1[C@@H]1OC(c2ccc(OCCCO)cc2)=N[C@]1(Cc1ccccc1N=[N+]=[N-])C(N)=O`, for which the z-score in assay [1] is -0.533; in assay [2], 0.306; in [3] it was 0.0804; in [4], -1.01; in assay [5], -2.22; in assay [6], -1.5. The z-score in assay [7] is -1.92 (inactive); in [8] it was -0.918; in assay [9] it was -0.0745; in [10], -0.139 (inactive).

In the case of `COc1cc(NN2C(C(O)c3ccccc3)C=CC3C(=O)N(c4ccccc4)C(=O)C32)cc(OC)c1OC` (stereo not given), the z-score in [1] is -0.873; in assay [2], 0.0146; in [3], 0.253; in assay [4], 0.673; in assay [5], 0.0985; in assay [6], -0.602. Also, the z-score is -1.72 (inactive) in assay [7], 0.179 in assay [8], -1.41 in assay [9] and -0.381 (inactive) in [10].

For the compound `COc1ccc(C(=O)Nc2cccc(CN3C(=O)[C@@]4(O[C@@H](CCn5cc([C@H](O)c6ccccc6)nn5)[C@H]([Si](C)(C)c5ccc(OC)cc5)[C@H]4C)c4ccccc43)c2)cc1`, the z-score in assay [1] was -0.311; in assay [2], 0.0953; in [3], -3.44; in assay [4], -2.63; in assay [5], -3.6; in assay [6], -2.16. Besides, the z-score is -0.694 (inactive) in assay [7], -1.03 in [8], -2.24 in assay [9] and -1.88 (inactive) in assay [10].

Consider `C=C(/C(=C/C[C@@H](OC(=O)c1ccncc1)c1ccc(CO)o1)c1cc(C(=O)OC)ccc1OC)C(C)C`, for which the z-score in assay [1] was 0.621; in assay [2], -0.619; in assay [3] it was 0.486; in [4], -2.99; in [5], -2.18; in assay [6] it was 0.654. Also, the z-score in assay [7] is -0.369 (inactive); in assay [8], -0.688; in assay [9], -1.97; in [10], -0.0675 (inactive).

As to `O=C1OCC=C[C@H]2OC34C=CCN(c5ccc(Cl)cc5)C(=O)[C@H]3N(CCCO)C(=O)[C@@H]4[C@@H]12` (stereo not given in full), the z-score in assay [1] was -0.0108; in [2], 1.46; in assay [3], -0.722; in [4], 0.237; in [5] it was -0.802; in assay [6] it was -0.545. The z-score in [7] is 0.978 (inactive); in assay [8], -0.454; in [9] it was 0.856; in [10], -0.875 (inactive).

As to `COc1ccc(C#Cc2ccc3c(c2)[C@]2(C(=O)N3)[C@H](C(=O)N3CCc4cc(OC)c(OC)cc4C3)[C@H]3C(=O)O[C@H](c4ccccc4)[C@H](c4ccccc4)N3[C@@H]2c2ccc(OCCO)cc2)cc1`, the z-score is 1.04 in assay [1]; 0.386 in assay [2]; 0.515 in [3]; -0.73 in assay [4]; 0.223 in assay [5]; -0.233 in assay [6]. The z-score in assay [7] is 2.37 (inactive); in [8], -0.513; in assay [9] it was -1.5; in assay [10], 0.185 (inactive).

Turning to `O=C(NCCN1CCOCC1)[C@@H]1c2ccccc2C(=O)N(Cc2cc(F)cc(C(F)(F)F)c2)[C@H]1c1ccc(CO)cc1`, the z-score was 1.22 in assay [1]; 0.767 in assay [2]; 1.2 in [3]; 0.34 in assay [4]; -0.671 in assay [5]; 1.97 in assay [6]. Moreover, the z-score was 0.13 (inactive) in assay [7], 0.738 in assay [8], -0.119 in assay [9] and 0.935 (inactive) in assay [10].

For `COc1ccc(C(=O)Nc2cccc(CN3C(=O)[C@@]4(O[C@@H](CC(=O)N5Cc6ccccc6C[C@H]5CO)[C@H]([Si](C)(C)c5ccc(OC)cc5)[C@H]4C)c4ccccc43)c2)cc1`, the z-score in [1] was 0.0601; in [2] it was 0.778; in assay [3], -0.446; in assay [4] it was -2.57; in assay [5] it was -3.06; in assay [6], 0.851. Besides, the z-score in [7] is 0.862 (inactive); in assay [8], -0.976; in [9], -1.88; in assay [10], -0.967 (inactive).

For the compound `C=CCN1C(=O)[C@]2(Cc3ccccc31)N=C(c1ccc(OCCCO)cc1)O[C@@H]2c1ccccc1`, the z-score in [1] is -0.686; in [2], -0.201; in assay [3], -0.377; in assay [4], -0.9; in assay [5] it was -3.41; in [6], -0.844. For the same compound, the z-score in assay [7] is 1.83 (inactive); in assay [8], -1.11; in assay [9], -0.672; in [10] it was -2.13 (inactive).

Regarding `C=CCOC(=O)[C@@H]1[C@H]2C(=O)O[C@H](c3ccccc3)[C@H](c3ccccc3)N2[C@H](c2ccc(OCCOC(=O)[C@H]3C[C@H]4C(=O)N[C@@H](Cc5ccccc5)C(=O)N4[C@H]3c3ccc(O)cc3)cc2)[C@@]12C(=O)Nc1ccc(I)cc12`, the z-score in assay [1] was -0.688; in assay [2], -0.724; in assay [3], -0.0809; in [4] it was -3.46; in [5], -2.98; in assay [6], -0.638. Moreover, the z-score in assay [7] was 1.43 (inactive); in [8], -0.609; in assay [9], -1.4; in [10], -0.0596 (inactive).

With `COCCOC(=O)N1C(=O)[C@@]2(c3cc(C#CC4(O)CCCCCC4)ccc31)[C@H](c1ccc(O)cc1)N1[C@H](c3ccccc3)[C@H](c3ccccc3)OC(=O)[C@H]1[C@@H]2C(=O)N1CCc2cc(OC)c(OC)cc2C1`, the z-score in assay [1] is -0.742; in assay [2], 0.0633; in assay [3] it was -0.592; in [4] it was -0.435; in [5], -0.165; in assay [6], -0.206. Besides, the z-score in assay [7] is -0.947 (inactive); in assay [8] it was 0.83; in assay [9], -0.494; in [10] it was 1.65 (inactive).

For `OCCCc1cc[n+](Cc2cccc(OC(F)(F)F)c2)cc1`, the z-score in [1] was -0.0193; in assay [2], 0.997; in assay [3], -1.18; in [4] it was 0.277; in assay [5], -1.86; in assay [6] it was 1.14. The z-score in [7] was -0.487 (inactive); in [8], -0.0293; in [9] it was -0.978; in assay [10], 0.484 (inactive).

(Values after PubChem BioAssay.)
